Inhibition data for 56 compounds are collected here from PubChem BioAssay AID651958 (The Scripps Research Institute Molecular Screening Center, 2012).

About 2,000 (0.54%) of roughly 370,000 compounds were called active. Shown is part of a subset that was picked to be rich in actives. Values without a mark were called inactive. No stated cut-off is given here; in the data, active means inhibition above about 30%; inactive means the rest.

The test has as its system Crimean-Congo hemorrhagic fever virus L polyprotein viral ovarian tumor (vOTU) protease domain. The test is described as follows: CCHFV vOTU protease inhibitors, primary screen, biochemical, Pep-AMC substrate, fluorescence (AID 651958). Further: 0% = vehicle wells with enzyme and 100% = no enzyme wells. The conditions noted are these: at 11.5 µM, active compounds read high.
With `COc1ccc(C(CNC(=O)COc2ccccc2OC)N2CCCCC2)cc1` (stereo unspecified), the inhibition is 0.37%. With `Cc1cccc(C)c1NC(=O)CNC(=O)c1c(C)nn(-c2ccccc2)c1C`, the inhibition is 33% (active). With `O=C1Cc2ccccc2Sc2ccc(Cl)cc21`, the inhibition was 7.8%. The value for `COc1ccc(CN2C(=O)C(CC(=O)NCc3cccc4ccccc34)CC(C(=O)N3CCOCC3)=C2C)cc1` (stereo unspecified) was 7.84%; that for `CCOC(=O)C1C(c2ccc(O)cc2)NC(=O)NC1(O)C(F)(F)F` (stereo unspecified) was -18.4%. With `Oc1ccc(N=Cc2c(O)ccc3ccccc23)cc1`, the inhibition is 63.1% (active). In the case of `COc1ccc(C(=O)N2CCCC(C(=O)c3ccccc3OC)C2)cc1OC` (stereo unspecified) it was 4.28%; in that of `COc1cc(C(=O)N2CCN(C/C=C/c3ccccc3)CC2)cc(OC)c1C`, 11.4%. The value for `CCCc1ccc(C(=O)COC(=O)CN2C(=O)NC3(CCCCC3C)C2=O)cc1` (stereo unspecified) was 16.5%.

Take `CCCNC(=O)C1(C)CCN(C(=O)c2cc(F)ccc2C)C1` (stereo unspecified): the inhibition was 6.2%. The value for `COc1ccc2c(c1)C(C)=CC(C)(C)N2C(=O)Nc1ccccc1` was 51.4% (active); that for `O=C(O)Cc1csc(NC(=O)CSc2nnnn2-c2ccc(O)cc2)n1` was -4.88%. The value for `Cc1ccc(NC(=O)c2nc[nH]c2C(=O)N[C@@H](CCCCNC(=O)OC(C)(C)C)C(=O)OC(C)(C)C)cc1` was 27.1%. The value for `CC1=NN(c2ccc(Cl)c(C(=O)O)c2)C(=O)/C1=C/c1ccc(-c2ccccc2[N+](=O)[O-])o1` was 32.7% (active); that for `CSc1ncc(C(=O)Nc2ccc(C)cc2C)c(C)n1` was -3.39%; that for `O=S(=O)(Cc1noc(-c2ccc(OC(F)(F)F)cc2)n1)c1ccc(F)cc1` was 2.35%. Turning to `O=C1C=C(NS(=O)(=O)c2ccccc2)C(=O)c2ccccc21`, the inhibition is 41.9% (active). In the case of `CCOC(=O)NN1C(=O)c2ccccc2NC1c1ccccc1O` (stereo unspecified) it was -25.4%. In the case of `Cc1ccnc(NS(=O)(=O)c2ccc(NC(=O)c3oc4ccc(F)cc4c3C)cc2)n1` it was -2.26%; in that of `Cc1nnc(NC(=O)Cn2c(=O)sc3ccccc32)s1`, -3.29%. In the case of `COc1ccc(Br)cc1S(=O)(=O)N1CCN=C1C` it was -6.47%; in that of `CCc1ccc2c(c1)C1(NN=C(c3ccccc3)S1)C(=O)N2` (stereo unspecified), 1.82%. In the case of `COc1cc2c(cc1OC)C(c1cccc([N+](=O)[O-])c1)=NCC2`, the inhibition is 10.7%. Take `COc1ccc(S(=O)(=O)N(C)C[C@H]2OCc3cnnn3CCCC(=O)N([C@H](C)CO)C[C@H]2C)cc1`: the inhibition was -4.66%.

`COc1ccccc1CCNS(=O)(=O)c1cc2c3c(c1)C(C)C(=O)N3CCC2` (stereo unspecified): the inhibition is 14%.

Take `Cc1cc(F)ccc1S(=O)(=O)Nc1ncnc2scc(-c3ccc(F)cc3)c12`: the inhibition is -9.09%. In the case of `COCCCNS(=O)(=O)c1cccc(S(=O)(=O)c2cccc(S(=O)(=O)NCCCOC)c2)c1` it was -10.2%; in that of `N#Cc1cccc(C(=O)NCC2CCN(C(=O)C(=O)c3cc4ccccc4o3)CC2)c1`, 5.69%. With `O=S(=O)(c1ccc(Sc2nnc3ccccn23)nc1)N1CCOCC1`, the inhibition is -14.3%. The value for `CC1(Cc2cccc(C#N)c2)C(=O)Nc2ccc(-c3cccc(C(F)(F)F)c3)cc21` (stereo unspecified) was 21.6%; that for `O=C(CSc1nnc2c(n1)[nH]c1ccccc12)NC1CCCCC1` was -13%; that for `CC(=O)Nc1ccc(NC(=O)CSc2nnnn2C2CCCCC2)cc1` was -5.32%. In the case of `O=C(COC(=O)c1ccc([N+](=O)[O-])o1)NC12CC3CC(CC(C3)C1)C2` it was 13.9%; in that of `Oc1ccc(CNc2ccccc2O)cc1`, 37% (active).

Regarding `Cc1coc2c(O)cc3c(c12)OC1(N2CCCCC2)C(=O)NCCCC31` (stereo unspecified), the inhibition was 51.9% (active).

Consider `CSc1ccccc1NC(=O)c1cc(C2CC2)on1`, for which the inhibition is 11.1%. In the case of `Cc1cc(OC(C)C(=O)Nc2ccc(S(=O)(=O)Nc3onc(C)c3C)cc2)cc(C)c1Cl` (stereo unspecified) it was 35.2% (active); in that of `CC(=O)N=c1ncn(CC(COC(C)=O)OC(C)=O)c2nc[nH]c12` (stereo unspecified), 6.99%. The value for `CN1[C@H](Cc2ccccc2)COc2cccc(N3CCSCC3)c2S1(=O)=O` was -7.16%.

For the compound `Cc1oc2c(F)c(F)c(F)c(F)c2c1S(=O)(=O)Nc1cccc(C(F)(F)F)c1`, the inhibition was 43.8% (active). In the case of `CSCC(=O)N1CCCC(C(=O)c2cc(F)ccc2F)C1` (stereo unspecified) it was -7.31%. In the case of `CCn1c(C)nc2cc(C(=O)NNS(=O)(=O)c3ccc(C)cc3C)ccc21` it was -9.65%; in that of `COC(=O)CN1C(=O)C2(C(C(=O)OC)=C(N)Oc3ccccc32)C2=C1CC(C)(C)CC2=O` (stereo unspecified), -11.2%; in that of `CN1CCN(S(=O)(=O)c2cccc(C(=O)Nc3sccc3C#N)c2)CC1`, -2.97%. In the case of `O=C(Cc1ccc(NC(=O)C2CCCN(C(=O)CCc3ccccc3)C2)cc1)Nc1ccc(C(=O)N2CCOCC2)cc1` (stereo unspecified) it was 23.1%.

Consider `O=C(CNC(c1ccccc1)c1ccccc1)Nc1ccc(F)cc1`, for which the inhibition was -6.64%. With `COc1ccc(CCN2C(=O)N(c3ccc(OC)cc3)C(=O)C2CC(=O)Nc2ccc(OC)cc2)cc1` (stereo unspecified), the inhibition was 4.43%. The value for `Cc1cc(C)nc(-n2ncc3c2CC(c2ccc(C(C)C)cc2)CC3=O)n1` (stereo unspecified) was 2.76%; that for `O=C(CCl)NNc1cccc(Cl)n1` was 2.47%; that for `COC(=O)Cc1ccc(OC2(C)CCN(Cc3ccc4c(c3)OCCO4)C2)cc1` (stereo unspecified) was 0.88%. The value for `Cc1ccccc1CN1CCN(C(=O)c2cccc(F)c2)CC1` was 6.94%; that for `COc1ccccc1NC1=NC(c2ccc(Cl)cc2)N=C(N)N1` (stereo unspecified) was 2.38%; that for `O=C1Nc2ccc([N+](=O)[O-])cc2C1=Nc1cccc(CO)c1` was 58.7% (active). The value for `CC1(c2cccc(Br)c2)NC(=O)N(CC(=O)NCCC2=CCCCC2)C1=O` (stereo unspecified) was 6.44%. For the compound `NC1=CC(=O)C(=O)c2cccnc21`, the inhibition is 104% (active).

`Cc1ccc(OC(=O)c2c(C)nn(-c3ccccc3)c2C)cc1`: the inhibition was -6.31%.
